Test results published in PubChem BioAssay (NCATS).
Inconclusive results are not listed. The source made the active and inactive calls. Calls come from the whole dose curve; as a rule, active = well fitted inhibition curve with a large enough effect; inconclusive = small, poorly fitted or top-dose-only effect; inactive = flat fitted curve, though single readings scatter.

Each compound was assayed against Aldehyde dehydrogenase, mitochondrial (Homo sapiens) (UniProt P05091) (assay: qHTS for Inhibitors of the Aldehyde Dehydrogenase Family (ALDH2) Primary screen (AID 2061308; note: nearly all actives have a fitted effect of over 55% in size;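 for activity change, negative = inhibition: plate controls were vehicle for no effect and reference inhibitor for full effect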)). Conditions: ALDH2 enzyme inhibition qHTS, 1536-well; series mostly up to 56 µM; activity change, negative = inhibition: at the top concentration.
Potency is the fitted concentration of half-maximal effect.

SMILES	Potency	activity change, negative = inhibition
N#Cc1c(-c2ccc(Br)cc2)no[n+]1[O-]	7.94 µM (active)	–
O=S(=O)(c1ccccc1)N1CCN(c2nc(-c3ccc(Br)cc3)cs2)CC1	–	-15% (inactive)
O=C(Nc1nc(-c2ccccc2)cs1)c1ccncc1NS(=O)(=O)c1ccc2ccccc2c1	–	-9.15% (inactive)
CCOC(=O)c1ccc(-n2cccc2/C=C2\NC(=O)NC2=O)cc1	–	-11.5% (inactive)
COc1ccc(C2=Nn3c(nnc3-c3cc(OC)ccc3OC)SC2)cc1	–	11.2% (inactive)
Cc1nc(-c2ccccc2)oc1-c1ccc2ncnc(NCc3ncc[nH]3)c2c1	–	-0.597% (inactive)
COc1ccc(C2=Nn3c(nnc3-c3ccc(OC)cc3)SC2)cc1	–	0.75% (inactive)
COc1ccc(C2Oc3ccccc3C(=O)N2Cc2ccccc2)cc1COc1ccc(NC(C)=O)cc1 (stereo not given)	–	-16.1% (inactive)
FC(F)(F)c1ccc(-c2ccc(CNc3nc(-c4ccccc4C(F)(F)F)nc4ccccc34)cc2)cn1	–	-28.7% (inactive)
CN(C)CCCNC(=O)c1ccc(-c2cnc3c(O)cccc3c2)cc1	–	13.6% (inactive)
O=C(O)c1ccc(-n2cccc2/C=C2\SC(=O)N(Cc3ccc(F)cc3)C2=O)cc1	–	-17.2% (inactive)
COc1ccc(C2=Nn3c(nnc3-c3cccc(OC)c3OC)SC2)c(OC)c1	–	2.89% (inactive)
O=C(Nc1cncc(Cc2ccccc2)c1)c1ccc(-c2cccc([N+](=O)[O-])c2)o1	–	-12.7% (inactive)
COc1ccc(OCc2cc(C3Nc4ccccc4C(=O)N3Cc3ccccc3)ccc2OC)cc1 (stereo not given)	–	3.58% (inactive)
O=C(NCCCCc1ccccc1)C1CCN(c2nc(-c3ccc(Br)cc3)cs2)CC1	–	-3.21% (inactive)
COc1ccc(C2c3c(ncn(CCN4CCOCC4)c3=N)Oc3ccc4ccccc4c32)cc1OC (stereo not given)	–	17.9% (inactive)
FC(F)Oc1ccc(C2=Nn3c(nnc3-c3ccccc3C(F)(F)F)SC2)cc1OCC1CC1	–	11.7% (inactive)
Cc1ccnc(CC(=S)N2CCN(c3cccc(C(F)(F)F)c3)CC2)c1	–	-26.2% (inactive)
N#Cc1nc(Nc2cccc(Cl)c2)nc(NC2CCCC2)n1	–	-0.878% (inactive)
COc1ccc(C2Nc3ccccc3C(=O)N2CCc2ccc(Cl)cc2Cl)cc1COc1ccc(NC(C)=O)cc1 (stereo not given)	–	-5.6% (inactive)

SMILES	Potency	activity change, negative = inhibition
COc1cc2ncnc(N(C)Cc3csc(C)n3)c2cc1-c1ccc2c(c1)OCO2	–	-9.97% (inactive)
CC(C)Oc1cccc(-c2cnc(N3CCC(C(N)=O)CC3)s2)c1	–	2.13% (inactive)
O=C(Nc1nc(-c2ccccc2)cs1)c1ccncc1NS(=O)(=O)c1ccc(Cl)cc1	–	-18.4% (inactive)
Cc1cc(-c2nnc3n2CCCC3)c(C)n1-c1ccccc1	–	-1.57% (inactive)
CN(CC(=O)O)c1ncnc2ccc(-c3ccc4c(c3)OCO4)cc12	–	5.2% (inactive)
COc1ccc(C2=Nn3c(nnc3-c3ccccc3OC)SC2)cc1	–	5.08% (inactive)
COc1ccc(C2Nc3ccccc3C(=O)N2CCCN(C)C)cc1COc1ccc(NC(C)=O)cc1 (stereo not given)	–	-9.32% (inactive)
Cc1[nH]c2ccccc2c1C1=C(NCCc2ccc(F)cc2)C(=O)N(C)C1=O	–	-19% (inactive)
CNc1oc(-c2c[nH]c3ccccc23)nc1C#N	–	-5.23% (inactive)
COc1ccc(NC(=O)CN(C)C(=O)c2cc3c(s2)CCC3)cc1	–	5.77% (inactive)
Cc1cc(-c2nnc3n2CCCCC3)c(C)n1-c1ccc(Cl)c(Cl)c1	–	-7.72% (inactive)
N#Cc1nc(Nc2ccc(F)cc2)nc(NC2CCCC2)n1	–	2.04% (inactive)
O=C(CN1C(=O)N/C(=C\c2cn(-c3cccc(C(=O)O)c3)cn2)C1=O)Nc1ccccc1Cl	–	-12.2% (inactive)
Cc1cc(C)nc(NC(=S)N2CC3CN(c4ncc(C(F)(F)F)cc4Cl)CC3C2)c1 (stereo not given)	2.51 µM (active)	–
O=C([C@H](Cc1ccc(O[S+](=O)([O-])c2cccnc2)cc1)N[S+](=O)([O-])c1ccccn1)N1CCN(c2ccccc2)CC1	–	-8.06% (inactive)
Fc1cnc(-c2ccccc2C(F)F)nc1NCC1CCN(c2cnccn2)CC1	–	-5.46% (inactive)
COc1ccc(-c2nc3ccccc3c(=O)n2Cc2ccco2)cc1COc1ccc(NC(C)=O)cc1	–	-19.2% (inactive)
CC(C)(C)OC(=O)NCCOCCOCCOCCn1ncc2c1CCCC2NC(=O)c1ccccn1 (stereo not given)	–	-10% (inactive)
O=[S+]([O-])(Nc1ccc(-c2nc3ccccc3[nH]2)cc1)c1ccc2c(c1)OCO2	–	-17.1% (inactive)
CN1CCN(c2ccc(Nc3nn4c(=O)c5ccccc5nc4s3)cc2)CC1	–	-2.42% (inactive)
